Here are results for seven molecules from PubChem BioAssay (Tox21).

Values without a mark were called inactive. Inconclusive results are not listed. Activity calls are given as the source filed them. Unless noted, calls come from the whole dose curve.

Assay [1] can be described thus: Nuclear factor erythroid 2-related factor 2/antioxidant responsive element (Nrf2/ARE) small molecule agonists: qHTS cell viability counter screen in human keratinocytes (AID 1919968; active = well fitted curve in the direction sought with a large enough effect in the repeat runs; an effect the other way counts as inactive or inconclusive; note: nearly all actives have a fitted effect of over 55% in size). An outline of the steps: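 Parallel cytotoxicity read: KeratinoSens HaCaT cells, compound treatment 23 h, viability by CellTiter-Fluor fluorescence 1 h post-reagent.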
Background: Quantitative high-throughput screening tests each substance at several concentrations.

Assay [2] in a line: Nuclear factor erythroid 2-related factor 2/antioxidant responsive element (Nrf2/ARE) small molecule agonists: luciferase reporter gene qHTS assay in human keratinocytes (AID 1919969; note: nearly all actives have a fitted effect of over 35% in size; note: potency is the fitted concentration of half-maximal effect). (In a reporter assay the amount or activity of a reporter protein is the signal.)
For assay [3], the target named is Gonadotropin-releasing hormone receptor (Homo sapiens) (UniProt P30968). Description: Human gonadotropin-releasing hormone receptor (GnRHR) small molecule agonists, calcium flux assay in GnRHR-HEK293 cells (AID 1920063). Note: nearly all actives have a fitted effect of over 35% in size. An outline of the steps:
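Calcium flux, agonist mode, human GnRHR stably integrated in HEK293; dye 1 h at 37 C before compound; Ex/Em=480/540 kinetic read, 3 min; 15 concentrations, triplicate.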
For orientation: Calcium flux is commonly read through the fluorescence of an indicator in the cells.

Assay [4] deals with KiSS-1 receptor (Homo sapiens) (UniProt Q969F8). In words: Human kisspeptin (KISS1R) small molecule agonists, calcium flux assay in KISS1R-HEK293 cells (AID 1920064; active = well fitted curve in the direction sought with a large enough effect in the repeat runs; an effect the other way counts as inactive or inconclusive). An outline of the steps: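 Triplicate 15-concentration series were applied to dye-loaded human KISS1R HEK293 cells, and agonist-evoked calcium fluorescence was captured for 3 min.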
KiSS-1 receptor (Homo sapiens), sequence (Q969F8 whole entry, looked up): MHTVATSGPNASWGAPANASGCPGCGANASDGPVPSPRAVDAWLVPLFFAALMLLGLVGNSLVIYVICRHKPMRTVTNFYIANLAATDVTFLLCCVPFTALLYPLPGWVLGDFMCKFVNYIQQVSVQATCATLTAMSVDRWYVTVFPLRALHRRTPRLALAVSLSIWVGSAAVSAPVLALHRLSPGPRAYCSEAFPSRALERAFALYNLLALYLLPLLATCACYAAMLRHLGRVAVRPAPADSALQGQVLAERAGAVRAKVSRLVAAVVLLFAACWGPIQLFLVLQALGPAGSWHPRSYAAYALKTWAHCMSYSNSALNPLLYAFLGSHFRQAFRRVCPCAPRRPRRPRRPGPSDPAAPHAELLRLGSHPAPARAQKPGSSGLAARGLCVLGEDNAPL
Assay [5] in a line: G protein-coupled receptor (GPCR) small molecule agonists, calcium flux assay: HEK293 wild type cell line counter screen (AID 1920065). The method in brief: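 Non-specific calcium responders were flagged by adding DMSO-dissolved compounds to dye-loaded cells and reading 480/540 nm fluorescence each second for 3 min; ATP served as positive control.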
The nature of assay [6]: p53 small molecule agonists, cell-based qHTS assay with human liver microsomes (AID 1963577).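 Note: p53 response element beta-lactamase reporter cells with liver microsomes plus NADPH.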 The method in brief:
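16 h, 37 C exposure of p53RE-bla cells to compounds with human liver microsomes and NADPH (0.5 mg/mL final each); detection via LiveBLAzer mixture, 2 h dark at room temperature.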

A short description of assay [7]: p53 small molecule agonists, cell-based qHTS assay with rat liver microsomes (AID 1963578). An outline of the steps:
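With rat liver microsomes and NADPH present (0.5 mg/mL final each), p53RE-bla cells are treated with compound for 16 h at 37 C. LiveBLAzer detection mixture is then applied for 2 h at room temperature in the dark.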

Assay [8] is described as follows: p53 small molecule agonists, cell-based qHTS assay with human liver microsomes: qHTS cell viability counter screen (AID 1963579). Note: nearly all actives have a fitted effect of over 45% in size. The method in brief: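 In this multiplexed counter screen, the reporter plates were subsequently treated with CellTiter-Glo so that cell viability, reflected by luminescence, could be recorded for p53RE-bla cells dosed 16 h with compounds under microsomal activation (HLM and NADPH).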

The nature of assay [9]: p53 small molecule agonists, cell-based qHTS assay with rat liver microsomes: qHTS cell viability counter screen (AID 1963580). Note: nearly all actives have a fitted effect of over 45% in size. An outline of the steps:
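Cytotoxicity counter screen: intracellular ATP measured by CellTiter-Glo luminescence in the same wells as the beta-lactamase reporter read, on HCT-116 p53RE-bla cells exposed 16 h at 37 C to compounds with rat liver microsomes and NADPH, each 0.5 mg/mL final.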

Assay [10] can be described thus: p53 small molecule agonists, cell-based qHTS assay: qHTS cell viability counter screen (AID 1963581). Note: nearly all actives have a fitted effect of over 45% in size. Note: potency is the fitted concentration of half-maximal effect. The method in brief:
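Multiplexed with the reporter read, a CellTiter-Glo step (30 min, room temperature) gauges ATP-based viability of HCT-116 p53RE-bla cells after 16 h compound incubation at 37 C.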

A short description of assay [11]: p53 small molecule agonists, cell-based qHTS assay (AID 1963582; active = well fitted activation curve with a large enough effect in the signal ratio in the repeat runs, not every such curve was filed as active; the % refers to the signal ratio). The method in brief: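 Beta-lactamase reporter cells (p53RE-bla) treated with compounds for 16 h at 37 C; FRET substrate, 2 h, room temperature; fluorescence intensity.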
The target of assay [12] is 5-hydroxytryptamine receptor 2A (Homo sapiens) (UniProt P28223). Description: 5-hydroxytryptamine receptor 2A (HTR2A) small molecule antagonists, cell-based qHTS assay (AID 1963586). Note: nearly all actives have a fitted effect of over 45% in size. The method in brief:
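CHO cells stably expressing human HTR2A were plated for 18 h at 37 C, then loaded with calcium dye for 1 h. Compounds were preincubated 5 min at room temperature before DOI (4 nM solution) was added. Kinetic fluorescence was read for 3 min.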

The target is the same in assay [13]. Description: 5-hydroxytryptamine receptor 2A (HTR2A) small molecule agonists, cell-based qHTS assay (AID 1963587). Note: nearly all actives have a fitted effect of over 30% in size. An outline of the steps:
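CHO cells stably expressing human HTR2A, plated 18 h, loaded with calcium dye 1 h at 37 C. Agonist mode: compounds added and intracellular calcium fluorescence recorded kinetically for 2 min at 1 sec intervals.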

Assay [14] deals with Muscarinic acetylcholine receptor M1 (Homo sapiens) (UniProt P11229). Description: Cholinergic receptor muscarinic 1 (CHRM1) small molecule agonists, cell-based qHTS assay (AID 1963589). Note: nearly all actives have a fitted effect of over 35% in size. An outline of the steps:
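qHTS, 15-point titration, 3 independent runs: compounds pin-transferred onto dye-loaded CHRM1-CHO cells (human M1), calcium fluorescence followed every second to detect agonism.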

The nature of assay [15]: cAMP Responsive Elements (CRE) small molecule agonists, cell-based qHTS assay (AID 1963590). The method in brief: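 Quantitative HTS for CRE agonists: HEK 293T CRE-bla cells, overnight plating, 3 h compound incubation at 37 C/5% CO2, then 2 h room-temperature LiveBLAzer B/G FRET substrate loading.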
Assay [16] can be described thus: cAMP Responsive Elements (CRE) small molecule antagonists, cell-based qHTS assay (AID 1963591; active = well fitted inhibition curve with a large enough effect in the signal ratio in the repeat runs, not every such curve was filed as active; the % refers to the signal ratio). An outline of the steps: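 Fluorescence intensity from cleaved LiveBLAzer B/G substrate (2 h, room temperature) quantified CRE-bla activity in HEK 293T cells exposed 3 h to compound with 0.25 uM final NKH477.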
Assay [17] concerns the target Beta-2 adrenergic receptor (Homo sapiens) (UniProt P07550). Description: Adrenergic beta2 receptor (ADRB2) small molecule antagonists, cell-based qHTS assay (AID 1963592). Note: series mostly up to about 92 µM; nearly all actives have a fitted effect of over 50% in size. The method in brief: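 Assay format: CHO-ADRB2 cells, 18-20hr seeding at 37C/5% CO2, then compound plus 1nM isoproterenol agonist mix for 0.5hr RT. Homogeneous time-resolved fluorescence cAMP detection after 1hr, expressed as 665/615 nm ratio.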

In assay [18] the target is D(2) dopamine receptor (Homo sapiens) (UniProt P14416). In words: Dopamine D2 receptor (DRD2) small molecule agonists, cell-based qHTS assay (AID 1963594). Note: nearly all actives have a fitted effect of over 35% in size. The method in brief:
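HEK293 cells stably expressing human DRD2, pre-treated with PDE inhibitor Ro20-1724 (0.1 mM final) and compound 10 min at room temperature, then stimulated with NKH477 (200nM […]) for 30 min. cAMP read by HTRF (665/620 nm).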

Assay [19] has the same target. In words: Dopamine D2 receptor (DRD2) small molecule antagonists, cell-based qHTS assay (AID 1963595; active = well fitted inhibition curve with a large enough effect in the signal ratio in the repeat runs, with a control signal flat; the % refers to the signal ratio). The method in brief:
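Antagonist mode in DRD2-HEK293 cells: after compound addition with 0.1 mM Ro20-1724, cells received quinpirole (12 nM) and NKH477 (200 nM) for 30 min at room temperature; HTRF cAMP read after 1 h detection.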

Assay [20] concerns the target Muscarinic acetylcholine receptor M1 (Homo sapiens) (UniProt P11229). Description: Cholinergic receptor muscarinic 1 (CHRM1) small molecule antagonists, cell-based qHTS assay (AID 1963588). Note: nearly all actives have a fitted effect of over 40% in size. An outline of the steps:
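Compounds were tested at 15 concentrations in three independent runs. Dye-loaded CHRM1-CHO cells were exposed 5 min at room temperature before stimulation by acetylcholine added at 50nM. Intracellular calcium was read kinetically on FDSS for 3 min.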

5-hydroxytryptamine receptor 2A (Homo sapiens), sequence (P28223 whole entry, looked up): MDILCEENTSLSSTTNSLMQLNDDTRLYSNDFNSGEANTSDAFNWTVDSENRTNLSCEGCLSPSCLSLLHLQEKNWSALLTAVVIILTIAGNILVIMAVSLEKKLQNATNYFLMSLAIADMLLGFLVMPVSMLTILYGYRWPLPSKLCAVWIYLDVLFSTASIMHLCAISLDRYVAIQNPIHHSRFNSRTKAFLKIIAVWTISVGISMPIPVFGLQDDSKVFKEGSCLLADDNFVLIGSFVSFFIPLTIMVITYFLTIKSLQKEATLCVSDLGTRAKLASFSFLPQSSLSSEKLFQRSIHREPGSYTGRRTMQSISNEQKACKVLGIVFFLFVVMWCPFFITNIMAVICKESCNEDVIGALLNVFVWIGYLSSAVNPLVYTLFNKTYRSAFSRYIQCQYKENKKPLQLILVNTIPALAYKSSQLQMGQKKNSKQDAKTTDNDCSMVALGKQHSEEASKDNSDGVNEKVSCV
D(2) dopamine receptor (Homo sapiens), sequence (P14416 whole entry, looked up): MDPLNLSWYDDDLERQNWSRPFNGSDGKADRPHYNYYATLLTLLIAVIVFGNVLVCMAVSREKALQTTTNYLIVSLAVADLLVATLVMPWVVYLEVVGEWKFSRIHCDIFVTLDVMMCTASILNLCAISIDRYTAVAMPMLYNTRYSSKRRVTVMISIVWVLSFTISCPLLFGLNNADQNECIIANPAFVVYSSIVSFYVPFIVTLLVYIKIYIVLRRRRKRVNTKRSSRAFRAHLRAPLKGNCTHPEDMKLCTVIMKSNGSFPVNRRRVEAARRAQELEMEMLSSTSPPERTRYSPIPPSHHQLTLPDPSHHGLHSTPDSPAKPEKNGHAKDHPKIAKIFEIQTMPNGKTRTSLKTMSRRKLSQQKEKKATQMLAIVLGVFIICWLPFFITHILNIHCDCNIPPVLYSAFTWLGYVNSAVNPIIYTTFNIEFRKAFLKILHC
Beta-2 adrenergic receptor (Homo sapiens), sequence (P07550 whole entry, looked up): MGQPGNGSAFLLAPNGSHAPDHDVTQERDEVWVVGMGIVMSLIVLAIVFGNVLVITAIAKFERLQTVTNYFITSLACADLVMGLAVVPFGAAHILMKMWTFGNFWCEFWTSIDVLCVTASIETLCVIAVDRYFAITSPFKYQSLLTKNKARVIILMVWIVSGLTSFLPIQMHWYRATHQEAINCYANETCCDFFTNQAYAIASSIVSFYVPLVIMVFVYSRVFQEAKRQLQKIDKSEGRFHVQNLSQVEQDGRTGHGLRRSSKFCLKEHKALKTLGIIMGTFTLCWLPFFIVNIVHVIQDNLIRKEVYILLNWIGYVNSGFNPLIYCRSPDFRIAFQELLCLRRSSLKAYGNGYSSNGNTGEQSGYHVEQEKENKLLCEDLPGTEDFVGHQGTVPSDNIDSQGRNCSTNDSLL
Muscarinic acetylcholine receptor M1 (Homo sapiens), sequence (P11229 whole entry, looked up): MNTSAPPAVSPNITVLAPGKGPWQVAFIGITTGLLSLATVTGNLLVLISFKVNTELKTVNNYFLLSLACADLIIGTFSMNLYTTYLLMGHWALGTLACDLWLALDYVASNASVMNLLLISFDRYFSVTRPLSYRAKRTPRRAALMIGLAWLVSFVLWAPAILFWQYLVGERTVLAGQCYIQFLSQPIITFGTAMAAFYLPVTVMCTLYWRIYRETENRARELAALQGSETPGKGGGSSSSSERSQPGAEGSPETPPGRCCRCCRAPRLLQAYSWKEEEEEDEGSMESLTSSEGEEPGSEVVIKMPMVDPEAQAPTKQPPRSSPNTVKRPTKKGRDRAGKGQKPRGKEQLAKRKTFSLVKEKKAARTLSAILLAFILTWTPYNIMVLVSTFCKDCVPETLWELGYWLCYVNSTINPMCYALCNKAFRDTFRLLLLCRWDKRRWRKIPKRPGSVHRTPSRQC
Gonadotropin-releasing hormone receptor (Homo sapiens), sequence (P30968 whole entry, looked up): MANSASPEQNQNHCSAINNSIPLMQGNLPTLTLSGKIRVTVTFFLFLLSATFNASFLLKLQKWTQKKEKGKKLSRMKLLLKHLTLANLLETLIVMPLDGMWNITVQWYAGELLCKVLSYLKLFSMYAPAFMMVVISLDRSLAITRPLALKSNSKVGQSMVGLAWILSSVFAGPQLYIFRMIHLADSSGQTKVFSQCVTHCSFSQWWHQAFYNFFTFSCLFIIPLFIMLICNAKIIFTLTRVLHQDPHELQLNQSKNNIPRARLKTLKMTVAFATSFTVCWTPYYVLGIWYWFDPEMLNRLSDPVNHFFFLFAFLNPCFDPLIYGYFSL

`C=COCCCCO`: the Potency entry in assay [1], in assay [2], in assay [3], in [6], in assay [7] and in [8] was “inactive” each time. For the same molecule, the Potency entry in assay [9], in assay [10], in assay [11], in [12], in assay [13] and in [14] was “inactive” in each case. Moreover, the Potency entry in [15], in [16], in assay [17], in assay [18] and in [19] was “inactive” each time. Also, the outcome in assay [4] and in assay [5] was inactive.
On to `CC(=O)OCC(=O)[C@@]1(O)CCC2C3CCC4=CC(=O)CC[C@]4(C)C3[C@@H](O)C[C@@]21C` (stereo partly drawn), for which the Potency entry in [1], in [2], in [3], in [6], in assay [7] and in assay [8] was “inactive” in each case. Besides, the Potency result in assay [9], in assay [10], in [11], in assay [12], in [13] and in assay [20] was “inactive” throughout. For the same molecule, the Potency result in assay [15], in assay [16], in assay [17], in assay [18] and in [19] was “inactive” each time. The result in [4] and in assay [5] was inactive.
Consider `ClCCl`, for which the Potency result in assay [1], in [2], in assay [3], in [6], in assay [7] and in assay [8] was “inactive” each time. The Potency result in [9], in assay [10], in assay [11], in [12], in assay [13] and in [14] was “inactive” throughout. Also, the Potency result in assay [15], in assay [16], in assay [17] and in assay [18] was “inactive” throughout. The outcome in [4] and in assay [5] was inactive.
`c1ccc(SSc2ccccc2)cc1`: the Potency entry in assay [1], in assay [3], in assay [6], in assay [7], in assay [8] and in assay [9] was “inactive” in each case. The Potency result in [10], in [11], in assay [12], in assay [13], in [20] and in assay [14] was “inactive” throughout. For the same molecule, the Potency result in [18] and in [19] was “inactive” in each case. For the same molecule, in assay [2], the Potency is 27.5 µM (active). Also, the result in assay [4] and in assay [5] was inactive.
As to `CCN(Cc1c(F)cccc1Cl)c1c([N+](=O)[O-])cc(C(F)(F)F)cc1[N+](=O)[O-]`, the Potency entry in assay [1], in [3], in assay [6], in assay [7], in [8] and in assay [9] was “inactive” each time. Moreover, the Potency result in [11], in assay [12], in assay [13], in assay [20], in [16] and in assay [17] was “inactive” in each case. For the same molecule, the Potency entry in [18] and in assay [19] was “inactive” each time. Moreover, the values for the Potency in assay [2] and in [10] were 15.4 µM (active) and 25.7 µM (active), respectively. Besides, the outcome in assay [4] and in assay [5] was inactive.
As for `CC(C)(C)c1cc(CCC(=O)OCCSCCOC(=O)CCc2cc(C(C)(C)C)c(O)c(C(C)(C)C)c2)cc(C(C)(C)C)c1O`, the Potency entry in assay [1], in assay [2], in assay [3], in assay [6], in assay [7] and in [8] was “inactive” in each case. Further, the Potency entry in assay [9], in [10], in assay [11], in assay [12], in assay [13] and in assay [20] was “inactive” in each case. Also, the Potency entry in assay [15], in [17], in assay [18] and in [19] was “inactive” throughout. The result in [4] and in assay [5] was inactive.
Consider `Cc1occc1C(=O)Nc1ccc(C(=O)N2CCC(F)(F)/C(=C\C(=O)N3CCC(N4CCCCC4)CC3)c3ccccc32)cc1`, for which the Potency result in assay [1], in assay [2], in assay [3], in [6], in assay [7] and in [8] was “inactive” in each case. For the same molecule, the Potency result in [9], in assay [10], in assay [11], in [12], in [13] and in assay [14] was “inactive” throughout. Further, the Potency result in assay [15], in assay [16], in assay [17], in assay [18] and in [19] was “inactive” throughout. In addition, the outcome in assay [4] and in assay [5] was inactive.
